Screening data as filed in PubChem BioAssay.
A selection: hits, their analogues and other compounds. The true share with any hit is near 10%.
GPT2 inhibitor: inhibitors of human GPT2 alanine aminotransferase | 100,000 compounds, 0.25% hits | Potency, µM (titrated, usually from 57.7 µM), for the others: at the top dose activity change, negative = inhibition, usual class: inhibitors | Q8TD30 | Recombinant GPT2, coupled pyruvate oxidase/HRP Amplex Red fluorescence; also: nearly all actives have a fitted effect of over 60% in size
Target sequence (Q8TD30 whole entry, looked up): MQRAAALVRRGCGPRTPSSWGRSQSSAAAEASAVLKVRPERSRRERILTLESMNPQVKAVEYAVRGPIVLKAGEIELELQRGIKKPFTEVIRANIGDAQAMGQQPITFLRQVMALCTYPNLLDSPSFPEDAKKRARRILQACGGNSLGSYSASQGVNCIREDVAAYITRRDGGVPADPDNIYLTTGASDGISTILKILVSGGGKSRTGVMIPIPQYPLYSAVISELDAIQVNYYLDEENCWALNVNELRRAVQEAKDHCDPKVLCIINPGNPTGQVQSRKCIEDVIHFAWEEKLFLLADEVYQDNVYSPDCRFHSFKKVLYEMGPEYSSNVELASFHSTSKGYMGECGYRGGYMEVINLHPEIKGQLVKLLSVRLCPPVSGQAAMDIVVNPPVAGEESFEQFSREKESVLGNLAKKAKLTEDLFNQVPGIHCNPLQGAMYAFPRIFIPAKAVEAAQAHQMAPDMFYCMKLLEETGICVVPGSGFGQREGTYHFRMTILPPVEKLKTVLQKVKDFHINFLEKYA
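Fluorescence of coupled pyruvate oxidase/HRP/Amplex Red system (50uM Amplex, 30 min, dark) reports pyruvate formed by GPT2. Enzyme reaction: 10ng/uL GPT2, 2mM L-alanine, 250uM a-KG, 30 min room temperature, pH 7.5; 50uM AOA control.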
HEK293 tox: kills HEK 293 cells; 94,000 compounds, 6.6% hits; Potency, µM (titrated, usually from 115 µM), without a hit: at the top dose activity change, negative = cytotoxicity, most hits filed as inhibitors; HEK 293 viability, ATP luminescence (CellTiter-Glo), 48-72 h; also: nearly all actives have a fitted effect of over 60% in size
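HEK 293 cells seeded at 250 cells/well were exposed to compound for 48 or 72 hr at 37 degree Celsius. Viability taken as ATP content by CellTiter-Glo luminescence.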
NIH3T3 tox: cytotoxic compounds in NIH 3T3 cells | NIH 3T3 viability, CellTiter-Glo ATP luminescence, 48-72 h | Potency, µM (titrated, usually from 96.7 µM), without a hit: at the highest dose activity change, negative = cytotoxicity, most hits filed as inhibitors | 94,000 compounds, 4.3% hits; also: nearly all actives have a fitted effect of over 55% in size
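Mouse fibroblast NIH 3T3 cells, 400 per well, received compound via pintool and were incubated for 48 or 72 hr prior to CellTiter-Glo ATP luminescence measurement.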
hNpr1 antagonist: antagonists of human natriuretic peptide receptor Npr1; P16066; HEK293 hNpr1 GloSensor cGMP, ANP-stimulated luminescence; Potency, µM (doses to about 46.3 µM), inactives show top-dose activity change, negative = inhibition, most hits filed as inhibitors; 76,000 compounds, 1.6% hits; AID 1347048; calls by dose curve; also: nearly all actives have a fitted effect of over 60% in size
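HEK293 cells stably expressing human Npr1 and cGMP GloSensor pGS-40F, loaded 2 h with 2% GloSensor reagent, given compound 30 min at room temperature. Luminescence read before and 20 min after 0.1 nM hNppA.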
FLuc inh: Photinus pyralis luciferase inhibition; P08659; purified P. pyralis luciferase, luminescence, biochemical; Potency, µM (doses to about 115 µM), actives largely listed as inhibitors; 76,000 compounds, 2.5% hits; AID 1347043; also: nearly all actives have a fitted effect of over 65% in size
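FLuc 10nM, D-luciferin 10uM, ATP 10uM, Mg acetate 10mM, Tris acetate pH 7.5, Tween/BSA; cpd qHTS; enzyme added last; CCD luminescence.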
An asterisk follows results filed as active; i = inactive; ? = inconclusive; . = no result given; [ ] = another dose, or the depositor's remark. Unless noted, calls follow the shape of the dose curve; as a rule, active = well fitted curve in the direction sought with a large enough effect; inconclusive = small, poorly fitted or top-dose-only effect, or another doubt; inactive = no such curve, though single readings can be large; an effect the other way counts as inactive or inconclusive. % is scaled to controls: 0 for no effect and ±100 for the full control effect; potency is read from the fitted curve at half-maximal effect.

SMILES	GPT2 inhibitor	HEK293 tox	NIH3T3 tox	hNpr1 antagonist	FLuc inh
COCCOC(=O)N1CCC(Oc2cnc3c(ccn3-c3cncnc3)c2)CC1	0.7%[88.5 µM]	?	?	7.0%[70.6 µM]	i
COc1cc(OC)cc(C(=O)Nc2ccc3c(c2)CN(Cc2ccc4c(c2)OCO4)C(=O)C(C)O3)c1 (stereo unspecified)	-15.6%	?	?	-12.1%	i
Cc1noc2c(-c3cccnc3NCCCn3ccnc3)cc(-c3ccccc3)nc12	2.5%[88.5 µM]	70.8µM*	?	0.7%[70.6 µM]	i
CCCC(C)C(=O)N1CCn2nc(C(=O)Nc3ccccc3)cc2C1 (stereo unspecified)	-15.1%[11.5 µM]	35.5µM*	-17.9%	-22.7%	i
O=C(NC1CC1)c1cn2cc(-c3ccccc3)sc2n1	i	?	?	.	.
COc1cc(C)c(-c2nc(CN3CCCC(CN)C3)c(C)o2)cc1C (stereo unspecified)	-21.3%	31.6µM*	25.1µM*	-2.0%	i
CC(=O)Nc1ccc(S(=O)(=O)N[C@H]2C[C@@H](c3nc(-c4ccc(F)cc4)no3)N(C)C2)cc1	4.5%	?	-27.9%	?	i
Cn1cc(CN2CCNc3cnc(-c4ccccc4)cc3C2)cn1	0.5%[88.5 µM]	?	31.6µM*	-0.5%[70.6 µM]	i
C#CCNC(=O)[C@@H]1Cc2cn(Cc3c(C)noc3C)c3cccc(c23)[C@H](CC(C)C)N1	?	39.8µM*	50.1µM*	-28.7%[70.6 µM]	i
COc1cc(=O)n2c(c1C(=O)Nc1cc(F)ccc1C)CCCC2	i	5.7%	-6.4%	6.1%	i
Cc1nn(-c2ccccc2)c2c1C(C(C)C)N(C1CCN(C(=O)c3ccc(F)cc3)C1)C2=O (stereo unspecified)	.	44.7µM*	?	.	.
Cc1noc(-c2cn(C3CCN(C(=O)c4ccc(C)c(C)c4)CC3)nn2)n1	-4.9%	-8.6%	-25.5%	7.5%	i
O=C(NCCc1ccccc1F)c1nc2sccn2c1-c1ccncc1	i	?	?	.	.
Cc1ccccc1CNC(=O)C1CCN(C(=O)c2ncn3c2COC(c2ccccc2)C3)CC1 (stereo unspecified)	i	-4.1%	-7.3%	-11.4%	15.8µM*
COc1ccc(CNC(=O)c2c(C)noc2-c2cc(OC)cc(OC)c2)cc1	2.2%	?	-6.8%	-1.8%	i
O=[S+]([O-])(NCC1CN(Cc2cccc(Cl)c2)CC12CN(c1ccccc1)C2)c1ccccc1 (stereo unspecified)	-0.2%	?	?	-7.9%	i
CCCCn1c(CN(C)Cc2cnn(-c3ccccc3C)c2)cnc1S(=O)(=O)CC	-19.1%	?	?	-15.5%	i
Cc1ccccc1-c1cnc2n[nH]c(-c3ccc4c(c3)OCO4)c2n1	?	44.7µM*	25.1µM*	-17.8%[70.6 µM]	i
COc1ccc(-c2ccc3ncc(Nc4ccncc4)n3n2)cc1OC	i	79.4µM*	35.5µM*	1.3%[70.6 µM]	i
CN1CCN(c2cc(=O)c3ccnc(-c4cccc(CO)c4)c3o2)CC1	4.8%[88.5 µM]	-6.5%[172 µM]	?	-3.5%[70.6 µM]	i
COc1ccc(C(=O)N2C[C@@H]3OCC(=O)N(Cc4ccc(OC(F)(F)F)cc4)[C@@H]3C2)cc1	i	-23.5%	?	-9.7%	i
CCOc1ccc(NC(=O)c2ccc3c(c2)N(C)C2CCCCN2C3=O)cc1 (stereo unspecified)	2.1%	?	?	-0.8%	?
COc1ncccc1-c1nccc2c(=O)cc(-c3ccncc3)oc12	?	-25.2%[172 µM]	28.2µM*	13.2%[70.6 µM]	i
COc1ccc2[nH]c3c(c2c1)CCNC31CCN(C(=O)CNC(C)=O)CC1	3.4%	-7.0%	-12.3%	10.1%	i
COC1CCC(C(=O)N2CCc3c(n(CCOc4ccccc4)n(-c4ccccc4)c3=O)C2)CC1 (stereo unspecified)	-9.9%	-7.2%	20µM*	1.1%	i
SMILES	GPT2 inhibitor	HEK293 tox	NIH3T3 tox	hNpr1 antagonist	FLuc inh
CCCOCCCNC(=O)c1c(C)noc1-c1ccccc1OC	-18.2%	-4.2%	-19.3%	-0.4%	i
COc1ccccc1-c1cccc(CN2CCC(N[S+](=O)([O-])c3cccc(C(F)(F)F)c3)CC2)c1	.	?	12.6µM*	.	.
COc1ccc(-c2cc(-c3cccnc3)c3cncn3c2)cn1	-20.7%[88.5 µM]	?	?	-8.8%[70.6 µM]	i
CC(C)C[C@@H]1N[C@H](C(=O)NCC2CC2)Cc2cn(Cc3nccn3C)c3cccc1c23	-4.3%[88.5 µM]	35.5µM*	63.1µM*	-3.2%[70.6 µM]	i
O=C1COCC2(CN1Cc1ccccc1)CN(C(=O)C1(c3ccccc3)CC1)C2	-3.3%[88.5 µM]	-1.0%[172 µM]	79.4µM*	5.5%[70.6 µM]	i
CC(=O)N1CCCN(c2nccc(Nc3ccc(C)cc3)n2)C1	i	?	?	.	.
O=C(NC1CCCCC1)c1nc2sccn2c1-c1ccccc1	i	63.1µM*	?	.	.
COc1ccc(S(=O)(=O)N2CC(=O)N(CC3CC3)C3(CCCCC3)C2)cc1	1.3%	?	35.5µM*	.	.
COc1ccc(Nc2ccnc(N3CCC(C(=O)NC4CC4)CC3)n2)cc1	i	?	?	.	.
Cc1cc(C)c(CNC(=O)c2cc(-c3ccccc3)cc3c2OCCN3C(C)C)c(=O)[nH]1	-18.2%[88.5 µM]	31.6µM*	22.4µM*	-8.7%[70.6 µM]	i
Cc1ccccc1CNC(=O)COc1ccc(NC(=O)C2CC2)cn1	i	3.8%	0.4%	3.8%	i
CC1=C[C@@H](CNC(=O)C2CCCCC2)[C@H](C(C)C)C[C@H]1Cc1nc2c(C)cccc2[nH]1	-13.7%[88.5 µM]	?	25.1µM*	-19.1%[70.6 µM]	i
O=c1cc(N2CCOCC2)oc2c(Nc3ccccn3)nccc12	-1.2%[88.5 µM]	-20.6%[172 µM]	?	4.6%[70.6 µM]	i
O=C(Cc1c[nH]c2ncc(-c3cccnc3)cc12)Nc1ccc(C(F)(F)F)cc1	?	?	?	?	i
O=C(c1ccc2c(c1)OCO2)N1CCC(n2cc(-c3nc(-c4ccccc4)no3)nn2)CC1	i	?	?	?	?
CC(C)CCN1CCC2(CC1)CC(=O)N(c1ccccc1)c1ccccc1O2	-4.4%	44.7µM*	?	?	i
CCc1nc2c(c(-c3ccc(OC)cc3)n1)CN([S+](=O)([O-])c1cccs1)CC2	-2.7%	0.9%	11.2µM*	.	.
CCN(CC)C(=O)C(C)[C@@H]1CC[C@@]2(C)Cc3sc(NC(=O)C4CC4)nc3[C@@H](C)[C@@H]2[C@H]1O (stereo partly specified)	0.0%	-4.6%	-19.4%	-6.7%	i
